The record followed here is PubChem BioAssay (NCI).

About 83,000 compounds went through this panel and 20% of them were active in at least one assay; those are over-represented in the sample as a whole.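 Activity criterion: percent growth below 10, measured after cells in 96-well plates were exposed to a single compound concentration for 48 hours.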 Unmarked numbers belong to inactive results. Activity calls are given as the source filed them.

Some test systems named below: NCI-H23 lung; NCI-H226 lung; NCI-H322M lung; HOP-62 NSCLC; NCI-H460 lung; HOP-92 NSCLC; NCI-H522 lung; A549/ATCC NSCLC; 786-0 renal; COLO 205 colon; DU-145 prostate; K-562 leukemia; MALME-3M melanoma; MDA-MB-231 breast; RXF 393 renal; SF-268 CNS; SF-295 CNS; SF-539 CNS; UACC-257 melanoma; M14 melanoma.
Common to all, as to experiment: NCI-60 one-dose screen, 48 h (100 = growth as untreated, 0 = no growth, -100 = all killed)
Conditions in all cases: 10 µM unless noted

As for `Cc1ccc(NC(=O)N/C(N)=N/c2nc(=O)c3ccccc3s2)cc1`, the growth in the experiment on NCI-H23 lung is 94.1%; in the experiment with NCI-H226 lung it was 91.3%; in the experiment with NCI-H322M lung, 93.9%; in the experiment on HOP-62 NSCLC it was 91.7%; in the experiment on NCI-H460 lung, 88.8%; in the experiment on HOP-92 NSCLC it was 86.4%. Moreover, the growth in the experiment with NCI-H522 lung is 95.3%; with A549/ATCC NSCLC, 103%; in the experiment on 786-0 renal, 98.6%; in the experiment on COLO 205 colon it was 103%; with DU-145 prostate, 108%; in the experiment with K-562 leukemia it was 57%. Moreover, the growth is 93.9% in the experiment on MALME-3M melanoma; 86% in the experiment with MDA-MB-231 breast; 99% in the experiment on RXF 393 renal; 102% in the experiment with SF-268 CNS; 101% in the experiment on SF-295 CNS; 95.5% with SF-539 CNS. The growth is 103% in the experiment on UACC-257 melanoma and 92.4% in the experiment on M14 melanoma.
Consider `O=C(NNc1ccccc1)C1CCCN1` (stereo not given), for which the growth with NCI-H23 lung was 98.8%; with NCI-H226 lung it was 80.9%; in the experiment on NCI-H322M lung, 86%; with HOP-62 NSCLC it was 76.7%; in the experiment with NCI-H460 lung, 99.1%; with HOP-92 NSCLC, 108%. The growth was 52.2% with NCI-H522 lung; 75.9% with A549/ATCC NSCLC; 89.2% with 786-0 renal; 103% in the experiment on COLO 205 colon; 60.7% with DU-145 prostate; 11% with K-562 leukemia. Also, the growth was 76.4% in the experiment with MALME-3M melanoma; 86.1% in the experiment with MDA-MB-231 breast; 107% with RXF 393 renal; 64.6% in the experiment on SF-268 CNS; 85% in the experiment on SF-295 CNS; 80.5% with SF-539 CNS. Further, the growth was 88.6% in the experiment with UACC-257 melanoma and 43.1% with M14 melanoma.
In the case of `CCC(=O)Oc1cc(Cl)c(Cl)cc1Cl`, the growth is 102% in the experiment on NCI-H23 lung; 97.7% in the experiment with NCI-H226 lung; 104% with NCI-H322M lung; 105% in the experiment on HOP-62 NSCLC; 104% in the experiment with NCI-H460 lung; 100% in the experiment with HOP-92 NSCLC. Also, the growth with NCI-H522 lung is 99.8%; in the experiment with A549/ATCC NSCLC, 101%; in the experiment on 786-0 renal it was 98.2%; with COLO 205 colon, 113%; in the experiment with DU-145 prostate it was 103%; with K-562 leukemia, 101%. For the same compound, the growth in the experiment on MALME-3M melanoma was 108%; in the experiment with MDA-MB-231 breast, 114%; in the experiment on RXF 393 renal it was 113%; in the experiment with SF-268 CNS, 97.9%; in the experiment on SF-295 CNS, 96%; in the experiment with SF-539 CNS it was 97.1%. The results for the growth in the experiment with UACC-257 melanoma and with M14 melanoma were 95.8% and 99.5%, respectively.
In the case of `CC/C(=C(/c1ccc(O)cc1)c1ccc(OCCN2CCCCCC2)cc1)c1ccc(Cl)cc1`, the growth is 80.4% with NCI-H23 lung; 89.2% in the experiment on NCI-H226 lung; 84.1% with NCI-H322M lung; 98.8% in the experiment with HOP-62 NSCLC; 46% with NCI-H460 lung; 69.5% in the experiment on HOP-92 NSCLC. In addition, the growth was 90.2% with NCI-H522 lung; 70.6% with A549/ATCC NSCLC; 18.4% with 786-0 renal; 4.48% (active) with COLO 205 colon; 82.9% with DU-145 prostate; -21.5% (active) in the experiment with K-562 leukemia. The growth in the experiment on MALME-3M melanoma is 47.5%; with MDA-MB-231 breast it was 88.4%; with RXF 393 renal it was 63.7%; in the experiment on SF-268 CNS, 63.4%; in the experiment with SF-295 CNS it was 87.8%; in the experiment on SF-539 CNS, 78.2%. In addition, the growth in the experiment with UACC-257 melanoma was 87.3%; in the experiment on M14 melanoma, 17%.
For `O=C(CN1C(=O)S/C(=C\C(Cl)=C\c2ccccc2)C1=O)NC1C=CS(=O)(=O)C1` (stereo not given), the growth in the experiment on NCI-H23 lung is 16.7%; in the experiment with NCI-H226 lung, -21.7% (active); with NCI-H322M lung, 88.9%; in the experiment with HOP-62 NSCLC it was 86.5%; in the experiment on NCI-H460 lung, 54%; in the experiment with HOP-92 NSCLC, 37.2%. Further, the growth in the experiment on NCI-H522 lung was -46.2% (active); in the experiment with A549/ATCC NSCLC, 68.5%; in the experiment on 786-0 renal, -74.4% (active); with COLO 205 colon it was -21.8% (active); with DU-145 prostate it was 24.8%; in the experiment with K-562 leukemia, 4.66% (active). The growth was -24.9% (active) in the experiment on MALME-3M melanoma; 14.3% in the experiment with MDA-MB-231 breast; -77.8% (active) in the experiment with RXF 393 renal; 63.9% in the experiment with SF-268 CNS; 80.8% in the experiment on SF-295 CNS; 1.56% (active) in the experiment on SF-539 CNS. Besides, the growth was 45.2% with UACC-257 melanoma and -49.9% (active) in the experiment on M14 melanoma.
Take `c1cc(NCCCCN2CCOCC2)c2ccc3c(ccc4c(NCCN5CCOCC5)ccnc43)c2n1`: the growth in the experiment with NCI-H23 lung is 70.7%; in the experiment on NCI-H226 lung it was 79.6%; with NCI-H322M lung, 72.9%; with HOP-62 NSCLC it was 81.5%; in the experiment on NCI-H460 lung, 40.8%; in the experiment with HOP-92 NSCLC, 56.8%. For the same compound, the growth in the experiment on NCI-H522 lung is 82.5%; in the experiment on A549/ATCC NSCLC, 75.9%; in the experiment with 786-0 renal, 79.5%; in the experiment with COLO 205 colon, 90.5%; in the experiment on DU-145 prostate, 80.8%; in the experiment on K-562 leukemia, 66.5%. The growth with MALME-3M melanoma was 99.9%; in the experiment on MDA-MB-231 breast, 71%; in the experiment with RXF 393 renal, 72.5%; with SF-268 CNS, 101%; with SF-295 CNS, 97.9%; in the experiment on SF-539 CNS it was 82.3%. Besides, the growth is 116% in the experiment with UACC-257 melanoma and 92.7% with M14 melanoma.
Turning to `CCN(C(=O)N1CCN(c2cc3c(cc2F)c(=O)c(C(=O)O)cn3C2CC2)CC1)c1nc(-c2ccccc2)cs1`, the growth in the experiment on NCI-H23 lung was 6.27% (active); in the experiment on NCI-H226 lung it was 20.9%; with NCI-H322M lung, 13.3%; in the experiment with HOP-62 NSCLC, 36%; with NCI-H460 lung, 5.27% (active); with HOP-92 NSCLC it was -18.4% (active). Moreover, the growth is -1.7% (active) in the experiment with NCI-H522 lung; 12.4% in the experiment on A549/ATCC NSCLC; 14.3% in the experiment on 786-0 renal; 64.1% in the experiment on COLO 205 colon; 27.1% in the experiment with DU-145 prostate; 13.8% in the experiment on K-562 leukemia. The growth was 22.1% with MALME-3M melanoma; 5.26% (active) in the experiment with MDA-MB-231 breast; 19.7% with RXF 393 renal; 25% in the experiment on SF-268 CNS; 8.29% (active) in the experiment on SF-295 CNS; 8.47% (active) in the experiment on SF-539 CNS. Moreover, the growth in the experiment with UACC-257 melanoma was 74.1%; with M14 melanoma it was 22.9%.
Regarding `COC(=O)c1[nH]nc(OC)c1C1(C(C#N)c2nc3ccccc3s2)CCCc2ccccc21` (stereo not given), the growth was 97.5% with NCI-H23 lung; 84.9% with NCI-H226 lung; 99.6% in the experiment with NCI-H322M lung; 85% in the experiment with HOP-62 NSCLC; 99% in the experiment with NCI-H460 lung; 72.9% in the experiment on HOP-92 NSCLC. Also, the growth with NCI-H522 lung was 98.4%; in the experiment on A549/ATCC NSCLC it was 96.2%; in the experiment on 786-0 renal, 101%; with COLO 205 colon, 103%; with DU-145 prostate, 108%; in the experiment on K-562 leukemia, 92.4%. For the same compound, the growth with MALME-3M melanoma is 101%; in the experiment with MDA-MB-231 breast, 79.9%; with RXF 393 renal it was 117%; in the experiment with SF-268 CNS it was 101%; in the experiment on SF-295 CNS, 97.5%; in the experiment with SF-539 CNS, 106%. Moreover, the growth in the experiment on UACC-257 melanoma was 101%; in the experiment with M14 melanoma, 95.2%.
